Source: PubChem BioAssay
Ba/F3 V617F tox: loss of viability in JAK2V617F-driven Ba/F3 cells | hit rate 1.1% among 220,000 | Ba/F3 EpoR-JAK2V617F viability, ATP luminescence | inhibition, % at 5.6 µM;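 active = inhibition above the campaign mean plus 3 SD over all tested compounds, cut at about 24% in these data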;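 note: cytokine-independent growth of Ba/F3 cells driven by EpoR plus mutant JAK2; 0% = DMSO-treated cells and 100% = JAK inhibitor I control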
APP transl inh: APP translation inhibition | inhibition, % at 2 µM | AID 1285 | hit rate 0.82% among 190,000 | SH-SY5Y APP 5'UTR-luciferase reporter, luminescence;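 active = inhibition above a set limit, derived from the sample mean plus 3 SD, cut at about 45% in these data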
KLF5 inh: suppresses KLF5 promoter-driven expression; DLD-1 KLF5 promoter-luciferase reporter, luminescence; inhibition, % at 5 µM; hit rate 0.23% among 290,000; AID 1700;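 active = inhibition above a per-plate limit of that plate's mean compound inhibition plus 3 SD, cut at about 60% in these data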;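 note: 0% = DMSO wells and 100% = LY294002 at 200 µM; higher means less KLF5 promoter-driven luciferase light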
IEC-6 cytotox: kills IEC-6 intestinal cells in KLF5 counter-screen; inhibition, % at 5 µM; AID 1825; hit rate 0.78% among 290,000; IEC-6 cytotoxicity, luminescence viability; in the data active = inhibition above about 22%;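 note: 0% = plate median of test compound wells and 100% = cytotoxic reference compound wells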
aSyn UTR inh: 5' untranslated region of α-synuclein, MLPCN primary screen; AID 1813; hit rate 0.82% among 300,000; inhibition, % (tested at 7.5 µM); alpha-synuclein 5'UTR reporter, inhibitor activity; in the data active = inhibition above about 60%;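 note: H4 neuroglioblastoma cells stably carrying SNCA 5'UTR luciferase fusion; 0% = DMSO wells and 100% = positive control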
BaF3 tox: reduces parental Ba/F3 cell viability, JAK2V617F counter-screen; CellTiter-Glo ATP luminescence; inhibition, % at 5.6 µM; hit rate 1.1% among 220,000; AID 1486;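 active = inhibition above a per-campaign cutoff, the mean inhibition of all tested compounds plus 3 SD, cut at about 27% in these data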;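 note: 0% = DMSO wells and 100% = JAK Inhibitor I control wells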
* = called active by the depositor; i = inactive; · = no result shown. The list is not random: actives were taken first. Their share in the collection is about 2.2%.

SMILES | Ba/F3 V617F tox | APP transl inh | KLF5 inh | IEC-6 cytotox | aSyn UTR inh | BaF3 tox
COc1ccc(-c2cc(=O)c3c(OC)c(OC)c(OC)c(OC)c3o2)cc1OC | 3.6 | 7.5 | -18.6 | 1.0 | 28.6 | -3.5
Cn1cccc1/C=N\NC(=O)c1cncc(Br)c1 | -6.7 | · | -11.2 | 6.8 | 9.1 | 0.2
NC(=O)c1ncn([C@@H]2O[C@H](CO)[C@@H](O)[C@H]2O)n1 | 4.5 | -14.3 | -23.0 | 12.7 | 19.7 | 9.1
O=c1c(Cl)c(N2CCCCC2)cnn1-c1nc2ccccc2[nH]1 | 15.6 | -97.0 | 50.1 | 15.5 | 93.2* | 15.4
CCN(CC)C1=CC(=[N+]2CCCC2)CC(C)(C)C1 | 73.7* | -1.0 | -15.0 | 6.3 | -4.3 | 63.4*
Cc1ccc(-c2nn3cnnc3c3ccccc23)cc1 | 1.5 | 7.3 | -9.6 | 3.3 | 15.1 | 82.0*
COc1cccc(/C=C2\Oc3ccc(O)cc3C2=O)c1O | · | · | -41.7 | 5.6 | 83.4* | ·
O=C(Oc1cccnc1)c1ccco1 | -3.9 | 45.7* | -12.9 | -3.3 | -9.7 | 2.2
Oc1c(CN2CCCCC2)cc(Br)c2cccnc12 | 44.1* | 66.9* | 41.0 | -6.1 | 111.5* | 27.1*
CCOC(=O)c1[nH]c(C)c(C(=O)Nc2ccc(F)cc2)c1C | -6.0 | -18.0 | -43.2 | 1.3 | 0.1 | -1.5
COc1ccc(C(=O)c2c(C(F)(F)F)oc3c2C(=O)c2ccccc2C3=O)cc1OC | 2.9 | 18.9 | -35.0 | 1.5 | 111.2* | 5.0
COc1cc(/C=N/NC(N)=S)ccc1OCc1ccc(C)cc1 | 60.2* | -19.4 | -54.5 | 4.7 | -178.8 | 48.5*
CCOc1cc(/C=N\NC(=O)c2ccc(NC(=O)C(C)(C)C)cc2)ccc1OC(=O)c1ccc(OC)cc1 | -3.6 | 93.9* | -28.2 | 1.6 | 11.5 | 0.7
O=C(Nc1ccc(Cl)c(Cl)c1)Nc1ccccc1NS(=O)(=O)c1cccs1 | 1.7 | 3.6 | -46.6 | -1.0 | -15.8 | 5.9
CC(C)(C)c1ccc(C(=O)N/C(=C\c2cccs2)C(=O)N2CCOCC2)cc1 | · | · | -23.1 | -5.6 | -3.5 | ·
Cn1c(CCN2CCCCC2)nc2cc(NC(=O)COc3ccc(Cl)cc3)ccc21 | · | · | -2.5 | -0.2 | 0.2 | ·
C[n+]1c2n(c3ccccc31)N=C(c1ccc(Cl)cc1)CS2 | 78.1* | -4.3 | -2.3 | -0.9 | -29.5 | 67.3*
CCOC(=O)c1[nH]c(C)c(C(=O)OCC)c1C | -1.1 | -18.8 | -56.2 | -0.2 | -3.9 | -4.8
O=C(CCl)Nc1cccc(-c2cnc3ccccc3n2)c1 | 73.4* | · | -136.8 | 8.1 | i | 38.8*
Cn1c(=N)n(CC(=O)c2ccc(F)cc2)c2ccccc21 | · | · | 61.1 | 7.9 | 75.7* | ·
CC(C)CC(=O)NC(c1ccccc1Cl)c1c(O)ccc2ccccc12 (stereo not drawn) | 1.8 | -1.5 | -23.8 | -7.0 | -20.6 | 7.3
C=CCOc1ccccc1CNc1cccc(F)c1 | 0.0 | 56.9* | -21.1 | -0.9 | -48.5 | 4.0
Cc1ccc(NCCc2ccc(C)nc2)cc1 | -2.9 | 53.4* | -14.8 | -3.3 | -28.7 | 1.5
CN(C)c1ccc(/C=C2\SC(=O)N(CCc3nnc(N)s3)C2=O)cc1 | 0.6 | · | -35.6 | 2.6 | 79.8* | -2.2
CCOC(=O)C1CCCN(/C=C2\SC(=S)N(CC)C2=O)C1 (stereo not drawn) | 0.1 | · | -36.2 | -7.8 | 2.3 | -4.1
SMILES | Ba/F3 V617F tox | APP transl inh | KLF5 inh | IEC-6 cytotox | aSyn UTR inh | BaF3 tox
Cc1ccc(-c2cc(Cc3ccccn3)c(=O)[nH]n2)cc1 | -0.3 | · | -16.4 | -1.8 | 23.3 | -2.1
CCCn1c(N2CCN(CC(=O)c3c(C)n(C)c4ccc(OC)cc34)CC2)nc2c1c(=O)[nH]c(=O)n2C | 2.0 | 3.3 | 13.1 | 7.1 | 62.6* | 0.0
Cc1cccc(C)c1OCC(=O)Nc1ccccc1C(=O)N1CCOCC1 | · | · | 2.4 | 4.1 | -1.3 | ·
CCCCCCCCCC(=O)N/N=C(\C)c1cccnc1 | -3.1 | 2.1 | -6.2 | -0.1 | -18.8 | -0.6
COC(=O)CN(C)C(=O)c1cccc(OC2CCN(S(=O)(=O)N(C)C)CC2)c1 | · | · | -28.9 | -4.5 | 2.7 | ·
Cc1ccc(NC(=O)c2ccc(CNS(=O)(=O)c3cccc(C(F)(F)F)c3)cc2)cc1 | 4.4 | 17.0 | -20.9 | 5.2 | 11.9 | 33.2*
CCOC(=O)N1CCN(S(=O)(=O)c2cccc3ccc(C)nc23)CC1 | 3.2 | -6.7 | 9.9 | 11.1 | 21.4 | 4.6
CC1=CC(C)(C)Nc2ccc(OC(=O)c3cccnc3)cc21 | 40.7* | 32.3 | -11.6 | 8.9 | 14.8 | 90.5*
COc1ccc(C(=O)Nn2c(SCC(=O)NCc3ccco3)nc3ccccc3c2=O)cc1 | 4.0 | -76.7 | -80.0 | 5.5 | 81.4* | 9.9
CN[C@H]1CCc2cc(OC)c(OC)c(OC)c2-c2ccc(OC)c(=O)cc21 | · | · | · | · | 90.3* | ·
CC(C(=O)O)n1nc(-c2ccccc2)c2ccccc21 (stereo not drawn) | · | · | -18.9 | -0.3 | 4.6 | ·
Cc1cccc(NC(=S)/N=C(\N)Nc2nc(C)c3ccc(C)cc3n2)c1 | 34.5* | -23.7 | -110.5 | 4.6 | -15.2 | 39.0*
CCOC(=O)c1sc2ncn(C(C)C(=O)OC)c(=O)c2c1C (stereo not drawn) | -4.1 | -13.7 | 0.8 | 2.4 | -0.8 | 0.9
COc1ccc(NC(=O)CN(C)C(=O)CSCc2c(C)noc2C)cc1 | · | · | · | · | 11.8 | ·
CCS(=O)(=O)N1Cc2ccccc2CC1C(=O)Nc1cccc(C)c1 (stereo not drawn) | 2.7 | -8.1 | -41.4 | 0.5 | -102.4 | 37.6*
CN(C)CCCN(Cc1ccccc1)C(=S)Nc1cccc(C(F)(F)F)c1 | -0.6 | -12.7 | -5.5 | 2.4 | 16.5 | 10.4
Cc1ccc(C#CC[N+](C)(C)CC#Cc2ccccc2)cc1 | 84.5* | 10.5 | 0.0 | 1.8 | 29.1 | 68.2*
Cc1nc2cc(C(=O)N3CCN(C)CC3)ccc2n1C | · | · | -32.0 | 8.1 | 2.4 | ·
Nc1c(C(=O)N2CCOCC2)sc2nc3c(cc12)CCCC3 | · | · | -11.0 | 2.8 | 75.7* | ·
CC(=O)Nc1ccc(S(=O)(=O)N2c3ccc(F)cc3CCC2C)cc1 (stereo not drawn) | · | · | · | · | 7.3 | ·
CN(C)c1ccc(/C=C2\C(=O)N(c3ccc([N+](=O)[O-])cc3)N=C2N2CCOCC2)cc1 | -4.3 | -12.1 | -17.4 | -4.7 | · | 2.9
COc1ccc(N(Cc2cc3cc(OC)ccc3[nH]c2=O)S(=O)(=O)c2ccc(NC(C)=O)cc2)cc1 | · | · | 28.3 | 2.7 | 93.3* | ·
CC(=O)c1cccc(N=c2scc(-c3ccc(S(=O)(=O)N4CCOCC4)cc3)n2CCO)c1 | 42.8* | 17.1 | -27.1 | 4.0 | 12.3 | 47.3*
